Results on 34 compounds are retold here after PubChem BioAssay (NCATS).

Records with an inconclusive call do not appear. Entries that show only a call come without a potency. Unmarked numbers belong to inactive results. The source made the active and inactive calls. The call rests on the fitted dose curve; in most records, active means well fitted cell-killing curve with a large enough effect; inconclusive means small, poorly fitted or top-dose-only effect, or effect the other way; inactive means flat fitted curve, though single readings scatter.
Potency means the concentration at half of the fitted maximal effect.

This test concerns PA-1. The test is described as follows: Primary qHTS to identify gynecologic anti-cancer compounds using libraries of approved drugs and bioactive compounds (AID 1345084). Further: nearly all actives have a fitted effect of over 55% in size. To be noted: Gynecologic cancer cell panel viability, ATPlite luminescence, 48 h; series mostly up to 57.5 µM. The method, boiled down: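 Measured: luminescence after ATPlite addition (15 min, RT). Exposure: 48 h, 37 C, 5% CO2.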
(In general: Quantitative high-throughput screening tests each substance at several concentrations.)
Take `COc1cc(N2CCC(N)CC2)ccc1Nc1ncc(Cl)c(-c2c[nH]c3ccccc23)n1`: the Potency is 15.8 µM (active).
The same measure, in the same setting: for `N#Cc1ccc(Nc2nc(-c3ccc(O)cc3O)cs2)cc1C(F)(F)F` the value was 8.91 µM (active); for `COc1cc2ncnc(Nc3ccc(F)c(Cl)c3)c2cc1O`, “inactive”; for `COC1CC(O[C@H]2CC[C@]3(C)C4CC[C@]5(C)C(C6=CC(=O)OC6)=CCC56OC46CC[C@@H]3C2)OC(C)C1O[C@@H]1O[C@H](CO[C@@H]2O[C@H](CO)[C@@H](O)[C@H](O)[C@H]2O)[C@@H](O)[C@H](O)[C@H]1O` (some centres undefined), 3.98 µM (active).
On the same count and under the same terms, for `C#CCOc1ccc2c(c1)c(-c1ccc(C(C)C)cc1)nc(=O)n2C(C)C` the value was “inactive”.
The same measure, in the same setting: for `Cc1cn(CCN2CCN(c3ccccc3-c3cc(C#N)cc(C(=O)NCCCN4CCCC4)c3)CC2)c2ccccc12` the value was “inactive”.
Turning to `CCCc1cc2c(N3CCN(C4=NCC(C)(C)S4)CC3)ncnc2s1`, the Potency result is “inactive”.
The same measure, in the same setting: for `CCNC1(C(N)=O)CN(c2nc(C)nc3c(-c4ccc(Cl)cc4)c(-c4ccccc4Cl)nn23)C1` the value was “inactive”; for `CCC(C)CNCC(=O)N1CCc2sccc2C1COc1cccc(C)c1` (centres undefined), “inactive”.
On the same count and under the same terms, for `C#Cc1cccc(Nc2nc3cc(C(=O)O)ccc3c3cncnc23)c1` the value was 3.55 µM (active); for `Cn1nc(-c2ccc(C(F)(F)F)cc2)nc2c(=O)n(C)c(=O)nc1-2`, 5.01 µM (active); for `Cn1ncc(Cl)c1-c1cc(C(=O)N[C@H](CN)Cc2ccc(F)c(F)c2)sc1Cl`, “inactive”.
Still for that read-out and setting: for `O=C1COC2(CCN(S(=O)(=O)c3ccc(-c4ccc5cccnc5c4)cc3)CC2)CN1C1CC1` the value was “inactive”; for `O=C(NCCN1CCOCC1)c1cc2c(Oc3ccc(NC(=O)C4(C(=O)Nc5ccc(F)cc5)CC4)cc3)ccnc2[nH]1`, “inactive”.
On to `C#CC(=O)N(c1ccc(OC)cc1OC)C(C(=O)NCC(=O)OCC)c1cccs1` (centres undefined), for which the Potency is 1.58 µM (active).
Still for that read-out and setting: for `C/C=C(\C)C(=O)OC1C(C)C2(O)C(C=C(CO)CC3(O)C(=O)C(C)=CC32)C2C(C)(C)C12OC(C)=O` (centres undefined) the value was “inactive”.
The same measure, in the same setting: with `CC1=C(c2ccc(NC(=O)c3c(F)cccc3F)cc2)CN(c2nccs2)CC1` the entry was “inactive”.
Regarding `O=S(=O)(Nc1ccccc1N1CCCCC1)c1ccc(Cl)s1`, the Potency result is “inactive”.
On the same count and under the same terms, with `Cc1cccc(-c2[nH]ncc2-c2ccnc3ccccc23)n1` the entry was “inactive”.
Still for that read-out and setting: for `COc1ccc([C@H]2OC[C@H]3O[C@@H](O[C@H]4[C@@H]2NC[C@@H]4O)[C@H](O)[C@H]3O)cc1` the value was 5.01 µM (active).
Regarding `C[C@@H]1O[C@@H](O[C@H]2[C@@H](OC(=O)[C@]34CCC(C)(C)CC3C3=CCC5[C@@]6(C)C[C@H](O)[C@H](O[C@@H]7O[C@H](CO)[C@@H](O)[C@H](O)[C@H]7O[C@@H]7OC[C@@H](O)[C@H](O)[C@H]7O)[C@@](C)(C(=O)O)C6CC[C@@]5(C)[C@]3(C)CC4)OC[C@H](O)[C@@H]2O)[C@H](O)[C@H](O)[C@H]1O[C@@H]1OC[C@@H](O)[C@H](O)[C@H]1O` (some centres undefined), the activity change, negative = cytotoxicity was -26.7% [at 6.55 µM].
On to `C/C1=C/CCC2=CC(OC2=O)C(C)(C)/C=C/C1=O` (centres undefined), for which the Potency is 8.91 µM (active).
The same measure, in the same setting: with `CCC(CC)(NC(=O)C(C)C)C(=O)N[C@@H](CCCN=C(N)N)C(=O)NC1(C(=O)NC(c2ccc(F)cc2)c2ccc(F)cc2)CCCC1` the entry was “inactive”.
On the same count and under the same terms, for `O=C(NCCN1CCC(n2c(=O)[nH]c3ccccc32)CC1)c1ccc2ccccc2c1` the value was “inactive”; for `O=C(NC[C@H](O)CN1CCc2ccccc2C1)c1ccnc(NC2CCC2)c1`, “inactive”.
Still for that read-out and setting: with `COc1ccc(CNCc2cccc3ccccc23)cc1` the entry was “inactive”; with `O=C1Cc2c([nH]c3ccc(Br)cc23)-c2ncccc2N1`, “inactive”; with `C/C=C(\C)C(=O)O[C@@H]1[C@@H](C)[C@]2(O)[C@@H]3C=C(C)C(=O)[C@H]3CC(CO)=C[C@H]2C2C(C)(C)[C@@]21OC(=O)C(C)CC` (some centres undefined), “inactive”.
Consider `Nc1nc2c(ncn2C2OC3COP(=O)(O)OC3C2O)c(=O)[nH]1` (centres undefined), for which the Potency entry is “inactive”.
As for `Nc1nc2c(c(N3CC[C@@H](N)C3)n1)CCCc1ccccc1-2`, the Potency result was “inactive”.
On the same count and under the same terms, with `CC(O)C(C)n1ncn(-c2ccc(N3CCN(c4ccc(OCC5COC(Cn6cncn6)(c6ccc(Cl)cc6Cl)O5)cc4)CC3)cc2)c1=O` (centres undefined) the entry was “inactive”.
On the same count and under the same terms, for `CC(C)=CCC/C(C)=C/COCC1OC(n2ccc(=O)[nH]c2=O)C(O)C1O` (centres undefined) the value was “inactive”; for `CCC(CC)C(=O)OC12C(OC(=O)C(C)C)C(C)C3(O)C(C=C(CO)CC4(O)C(=O)C(C)=CC43)C1C2(C)C` (centres undefined), “inactive”.
Turning to `CCC(C)(OC(C)=O)C(=O)O[C@H]1[C@H](OC(C)=O)[C@]2(CO)[C@H](O)[C@H](O)[C@]3(C)C(=CCC4[C@@]5(C)CC[C@H](O[C@@H]6O[C@H](C(=O)O)[C@@H](O)[C@H](O[C@@H]7OC[C@H](O)[C@H](O[C@@H]8OC[C@H](O)[C@H](O)[C@H]8O)[C@H]7O)[C@H]6O[C@@H]6O[C@H](CO)[C@@H](O)[C@H](O)[C@H]6O)C(C)(C)C5CC[C@]43C)[C@@H]2CC1(C)C` (some centres undefined), the activity change, negative = cytotoxicity is -11.2% [at 6.55 µM].
